Compounds with a hit are over-represented: about 19% of the library has one in this group of screens.
TDP1 cell noCPT – qHTS for Inhibitors of human tyrosyl-DNA phosphodiesterase 1 (TDP1): qHTS in cells in absence of CPT. 420,000 tested, 15% active. DT40 Tdp1-/- hTDP1 cells, no CPT, ATP luminescence, 48 h. Potency, µM (top dose mostly 46.2 µM), inactives show at the highest dose activity change, negative = growth inhibition, most hits filed as inhibitors; also: potency is read from the fitted curve at half-maximal effect; nearly all actives have a fitted effect of over 55% in size
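No-CPT arm: Tdp1-/-;hTDP1 DT40 cells (400/well) plus compounds, incubated ≥48 hr at 37 °C. Readout CellTiter-Glo luminescence.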
Giardia kill – Giardia lamblia killing | Giardia lamblia trophozoite viability | activity change, % at 7.66 µM, hits read low | 340,000 tested, 0.15% active | AID 540267; in the data active = activity change below about -80%; inconclusive = between about -30% and that limit;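 also: parasites exposed to compound for two days anaerobically before the ATP read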
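Anaerobic 48 hrs incubation at 37 deg C of 100 trophozoites/well with test compounds; ATPLite 1-Step luminescence, 15-30 min RT, reports cellular ATP as viability.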
IL1B secr inh – inhibitors of inflammasome signaling (IL-1 beta secretion); THP-1 LPS/ATP IL-1B secretion, AlphaLISA, 16 h; stronger effect = lower value; activity change, % at 57.5 µM; 360,000 tested, 4.7% active; in the data active = activity change below about -50%; inconclusive = mostly about -30% to -49%
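THP-1 cells pretreated 1 hr with compounds (up to 57.5 uM final), then stimulated with LPS (250 ng/mL final) plus ATP (1.25 mM final); secreted IL-1B measured by AlphaLISA after 16 hr, decreased signal indicating inhibition.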
TDP1 block – blocks human tyrosyl-DNA phosphodiesterase 1. recombinant TDP1, AlphaScreen DNA substrate cleavage. Potency, µM (doses to about 130 µM), for the others: top-dose activity change, negative = inhibition, actives largely listed as inhibitors. 350,000 tested, 0.28% active. AID 485290; also: potency is read from the fitted curve at half-maximal effect; nearly all actives have a fitted effect of over 40% in size
Target sequence (Q9NUW8 whole entry, looked up): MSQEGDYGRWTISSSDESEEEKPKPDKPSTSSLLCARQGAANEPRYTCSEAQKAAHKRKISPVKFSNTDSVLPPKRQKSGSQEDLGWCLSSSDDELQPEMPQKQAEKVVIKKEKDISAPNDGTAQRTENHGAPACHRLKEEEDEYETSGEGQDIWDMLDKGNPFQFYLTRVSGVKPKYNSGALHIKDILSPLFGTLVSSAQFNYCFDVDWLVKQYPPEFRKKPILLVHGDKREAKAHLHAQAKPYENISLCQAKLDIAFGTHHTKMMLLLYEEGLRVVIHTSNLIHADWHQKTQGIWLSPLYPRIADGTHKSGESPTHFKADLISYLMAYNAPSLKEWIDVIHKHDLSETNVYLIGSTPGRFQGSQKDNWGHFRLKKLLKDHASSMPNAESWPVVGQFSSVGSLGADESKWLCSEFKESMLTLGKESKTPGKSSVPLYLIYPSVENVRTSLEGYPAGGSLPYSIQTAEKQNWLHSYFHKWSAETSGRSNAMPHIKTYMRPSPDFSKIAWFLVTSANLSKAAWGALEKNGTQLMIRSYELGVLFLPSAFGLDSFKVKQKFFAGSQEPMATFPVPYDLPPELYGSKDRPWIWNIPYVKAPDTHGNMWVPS
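AlphaScreen read-out: signal falls as enzyme removes the 3' tyrosine-FITC from a 5'-biotinylated DNA oligo (15 nM, 5 min, RT). Enzyme was E. coli-made recombinant Tdp1 at 1 nM, exposed to compound for 15 min beforehand; beads 10 ug/ml, 10 min.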
TDP1 cell CPT – growth inhibition of DT40 Tdp1-/-;hTDP1 cells with camptothecin (screen for TDP1 inhibitors). chicken DT40 Tdp1-/-;hTDP1 cells + 20 nM CPT, ATP luminescence, 48 h. Potency, µM (titrated, usually from 46.2 µM), for the others: at the top dose activity change, negative = growth inhibition, usual class: inhibitors. 420,000 tested, 12% active; also: potency is read from the fitted curve at half-maximal effect; nearly all actives have a fitted effect of over 55% in size
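Cell growth measured by CellTiter-Glo luminescence after a minimum 48 h, 37 C compound exposure with 20 nM CPT in Tdp1-knockout DT40 cells stably expressing hTDP1, seeded 400/well; qHTS titration format.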
ELG1 repair inh – inhibitors of ELG1-dependent DNA repair in HEK293T cells; HEK293T ELG1-luciferase reporter, luminescence, 16 h; DNA damage induced by 5-fluorouridine; Potency, µM (doses to about 46.1 µM), for inactives: at the highest dose activity change, negative = inhibition, usual class: inhibitors; 330,000 tested, 2.3% active; also: potency is read from the fitted curve at half-maximal effect; nearly all actives have a fitted effect of over 55% in size
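5-Fluorouridine DNA damage + compound/DMSO, 2,000 cells/well, 16 h, 37 °C/5% CO2. ONE-Glo, 30 min RT, luminescence. Readout = decrease in reporter signal.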
An asterisk follows results filed as active; ? = inconclusive; . = no result given; [ ] = another dose, or the depositor's remark. Unless noted, calls follow the shape of the dose curve; as a rule, active = well fitted curve in the direction sought with a large enough effect; inconclusive = small, poorly fitted or top-dose-only effect, or another doubt; inactive = no such curve, though single readings can be large; an effect the other way counts as inactive or inconclusive. % is scaled to controls: 0 for no effect and ±100 for the full control effect.

SMILES	TDP1 cell noCPT	Giardia kill	IL1B secr inh	TDP1 block	TDP1 cell CPT	ELG1 repair inh
CCc1nc2ccc(C(=O)NCc3cccs3)cn2c1N(CC)CCN(C)C	1%	.	-22	.	-23%	.
CC(C)COC(=O)N1CCCCC1c1cc(C(=O)Nc2ccccc2)no1 (stereo unspecified)	?	.	-25	.	18µM*	.
COc1ccc(C(=O)Nc2cc(C(C)=O)c(C)oc2=O)cc1	?	-22	-10	-7%	-10%	?
Cc1ccc(NC(=S)NC(=O)c2ccc(-c3ccc(Cl)cc3)o2)c(O)c1	21µM*	1	0	-1%	21µM*	?
O=C(COC(=O)COc1ccc(Cl)cc1)NCc1cccs1	-1%	-2	5	0%	?	?
O=C(CCl)c1ccc2[nH]c(=O)oc2c1	3.3µM*	-2	?	0%	2.6µM*	6%
OCC[C@H]1C[C@H](O)[C@@H](O)[C@]2(OCc3ccccc32)O1	2%	15	5	-1%	-26%	10%
Cc1ccc(S(=O)(=O)NN=C(c2ccccc2)c2cccs2)cc1	12µM*	.	-12	.	-19%	.
COc1ccccc1-c1c(C)nn2c(N3CCN(c4ccc(F)cc4)CC3)cc(C)nc12	-25%	.	.	4%	?	.
Nc1ncnc(Sc2ncccn2)c1[N+](=O)[O-]	1.3µM*	1	-27	-5%	1.2µM*	?
O=C(CSc1nnc(CNc2ccc(F)cc2)n1CC1CCCO1)Nc1ccccc1 (stereo unspecified)	?	-9	-12	7%	21µM*	-13%
Cc1cc(O)c(C(C)C)cc1N=Cc1ccccc1[N+](=O)[O-]	3.3µM*	7	-15	.	5.2µM*	.
Cc1c(Cl)cccc1NC(=O)C(C)n1nnc2sc3c(c2c1=O)CCCC3 (stereo unspecified)	-18%	.	.	5%	?	.
O=C(Nc1ccccc1)c1cc(Cl)nc2ccccc12	?	-7	36	-1%	-9%	-6%
Cc1nnc2n1N=CC=C(c1ccccc1)S2	5.2µM*	-4	-91*	6%	8.2µM*	3%
Cc1cccc(NC(=O)Nc2cccc(C)n2)n1	-3%	-6	-1	1%	4%	?
Nc1nc(-c2ccccc2)[nH]c(=O)c1N	?	-22	-14	-4%	26µM*	-4%
CC(O)(c1cccnc1)c1nc(-c2cccc(C#N)c2)cs1 (stereo unspecified)	15µM*	.	11	.	16µM*	.
O=C(NCCN1CCN(c2ccccc2)CC1)C1CCN(S(=O)(=O)c2cccc3nsnc23)CC1	-25%	-6	11	1%	?	?
CC(=O)Nc1ccc(S(=O)(=O)Nc2ccccc2C(=O)N2CCCC2)cc1	-25%	-1	12	.	2%	22%
O=C(Nc1ccc(C(F)(F)F)cc1)N1CCN(c2ccnc3cc(Cl)ccc23)CC1	16µM*	3	-65*	5%	23µM*	?
Cc1c(NC(=O)C(C)OC(=O)c2sc3ccccc3c2Cl)c(=O)n(-c2ccccc2)n1C (stereo unspecified)	-4%	2	17	-3%	5%	-5%
COc1cc(C2C(=O)N(C3CCC(C)CC3)CC(=O)N2CCc2ccc(Cl)cc2)ccc1OC(C)C (stereo unspecified)	-1%	.	.	5%	-16%	.
O=C(Nc1cnc(N2CCC(N3CCCCC3)CC2)c(C(=O)O)c1)c1ccc(Br)cc1	-9%	.	.	-14%	1%	.
CCCCN1C(=O)C(CC(=O)NCCN2CCOCC2)CC(C(=O)N2CCCCCC2)=C1C (stereo unspecified)	-5%	.	24	.	-19%	.
SMILES	TDP1 cell noCPT	Giardia kill	IL1B secr inh	TDP1 block	TDP1 cell CPT	ELG1 repair inh
CCCCC(=O)NC(c1ccc(C(C)C)cc1)c1ccc2cccnc2c1O (stereo unspecified)	3.3µM*	-5	120	.	5.8µM*	?
CCc1ccccc1NC(=O)CCS(=O)(=O)c1ccc(OC)cc1	-3%	39	-4	.	-11%	4%
Cc1noc(C)c1C(=O)OCC(=O)N1CCc2ccccc21	-5%	4	-9	-2%	-15%	?
CC(=O)N1CCOc2ccc(S(=O)(=O)N3CCC(C(=O)Nc4ccc(F)cc4)CC3)cc21	-20%	-12	7	2%	-20%	0%
CCOC(=O)C1CCN(c2ncnc3nc[nH]c23)CC1	-26%	14	-56*	3%	-1%	4%
COc1ccccc1CNC(=O)C1CC2Cn3c(nc4cc(Cl)c(Cl)cc43)C2N1C (stereo unspecified)	23µM*	2	?	.	?	.
Nc1cc(-c2ccc(Br)cc2)[nH]n1	?	6	-9	5%	?	13µM*
Cc1cccc(NC(=O)C2(C)Cc3ccccc3C(=O)O2)c1 (stereo unspecified)	?	.	.	8%	-28%	.
COc1ccc(OC)c(NC(=O)C(C)N2c3cccc4cccc(c34)S2(=O)=O)c1 (stereo unspecified)	-17%	-8	37	.	2%	7%
COc1ccc(CCCNC(=O)C2CCC(=O)N(CCc3cccc(F)c3)C2)cc1 (stereo unspecified)	?	-5	1	4%	23µM*	2%
COC(=O)c1c(-c2ccc(S(C)(=O)=O)cc2)sc2ccc(OC)cc12	13µM*	23	-15	1%	?	?
c1ccc(Sc2nc(N3CCCCC3)nc(N3CCCCC3)n2)nc1	18µM*	3	23	-6%	?	.
Cc1ccc(N)c(Cl)c1	.	.	.	5%	.	.
Clc1ccc(-c2nc3cnccn3c2Nc2ccc3c(c2)OCO3)cc1	21µM*	-23	64	12%	?	-17%
COc1ccc(-c2noc(=O)n2Cc2ccccc2F)cc1	2%	-5	-30	.	-23%	-1%
Nc1ccccc1C(=O)NC(=O)Nc1ccc(Oc2ncc(Br)cn2)c(Cl)c1	0.018µM*	2	29	.	0.0052µM*	.
O=C(Nc1cc(F)ccc1F)N1CCN(c2ccnc3cc(Cl)ccc23)CC1	5.2µM*	-13	?	.	4.1µM*	?
O=C(NCCNC(=O)c1cc(Cl)ccc1Cl)c1ccco1	-12%	-2	-5	10%	-2%	8%

Assay outcomes as filed in PubChem BioAssay.
